HttQ103 aggreg = inhibitors of mutant huntingtin aggregate formation in PC12 cells. PC12 HttQ103-GFP aggregates, Acumen cytometry, 40 h. 220,000 tested, 1.1% active. Potency, µM (series often up to 46.1 µM), usual class: inhibitors; note: nearly all actives have a fitted effect of over 60% in size
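Quantitative HTS on tebufenozide-induced (100 nM) PC12 cells stably expressing polyQ103 Huntingtin exon 1–GFP. Reduction of bright GFP aggregates, detected by laser scanning cytometry after lysis, identified actives across the titration.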
ALDH1A1 block = ALDH1A1 (human) enzyme inhibition; P00352; 220,000 tested, 7.3% active; Purified ALDH1A1, NADH fluorescence, propionaldehyde substrate; Potency, µM (top dose mostly 75.3 µM), actives largely listed as inhibitors; active = well fitted inhibition curve with a large enough effect, not every such curve was filed as active; inconclusive = small, poorly fitted or top-dose-only effect, or another doubt; inactive = no such curve, though single readings can be large or run the other way
HTT ATP protect = protects HTT-Q103 PC12 cells, measured by ATP. 230,000 tested, 0.14% active. PC12 HTT-Q103 induced, cytoprotection, ATP luminescence, 40 h. Potency, µM (series often up to 56.4 µM), hits mostly activators. AID 1471; note: nearly all actives have a fitted effect of over 45% in size
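Rat PC12, Q103 Htt exon1-GFP fusion, ecdysone promoter; tebufenozide inducer 100 nM final; compound titration; qHTS, 1500 cells/well; ATPlite luminescent read.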
HPGD block = blocks human HPGD enzyme activity. purified HPGD, NADH fluorescence kinetic, PGE2 substrate. Potency, µM, usual class: inhibitors. P15428. AID 894. 150,000 tested, 4.3% active; active = well fitted inhibition curve with a large enough effect, not every such curve was filed as active; inconclusive = small, poorly fitted or top-dose-only effect, or another doubt; inactive = no such curve, though single readings can be large or run the other way
Target sequence (P15428 whole entry, looked up): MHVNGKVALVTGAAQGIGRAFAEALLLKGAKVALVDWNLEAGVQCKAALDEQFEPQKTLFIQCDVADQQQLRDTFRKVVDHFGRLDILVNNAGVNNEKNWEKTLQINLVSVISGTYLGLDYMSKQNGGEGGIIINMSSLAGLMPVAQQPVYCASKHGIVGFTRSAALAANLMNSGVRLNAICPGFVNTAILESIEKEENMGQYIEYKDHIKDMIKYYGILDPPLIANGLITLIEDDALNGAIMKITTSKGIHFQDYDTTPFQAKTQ
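NADH formation kinetics: reaction with 30 uM PGE2 and 1 mM NAD+ (final), 20 nM enzyme, Tris-HCl pH 8 with Tween 20, after 15 min compound preincubation at room temperature. Fluorescence change, last versus first of five reads.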
CBFb RUNX1 block = blocks binding between human CBF-beta and RUNX1; Q01196+Q13951; Potency, µM (series often up to 59.8 µM), usual class: inhibitors; 230,000 tested, under 10 active; AlphaScreen CBFb-His/RUNX1-biotin binding, biochemical
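Proteins preincubated together for 20 min at RT before compound addition; 15 min later, nickel and streptavidin beads were added and left 90 min prior to AlphaScreen measurement.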
PNC assembly inh = inhibitors of perinucleolar compartment assembly. PC3M PTB-GFP, PNC prevalence imaging, 16 h; stronger effect = lower value. activity change (PNC), negative = inhibition, % at 10 µM. 140,000 tested, 3.1% active;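 active = readout at or below -70, meaning at least 70% loss of cells showing the perinucleolar compartment, a nuclear body marking cancer cells; inconclusive = readout between -30 and a set limit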
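PC3M cells stably expressing PTB-GFP, 750–1000 cells/well, treated 16 h at 37 °C with compound (23 nl of library stock), in duplicate. After paraformaldehyde fixation and Hoechst stain, imaged at 20x; PNC prevalence scored by image analysis.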
Numbers stand for hits; . = inactive; ? = inconclusive; / = no result given; [ ] = another dose, or the depositor's remark. This is a sample that favours compounds with a hit; in the whole collection about 11% have one here. Unless noted, calls come from the whole dose curve; as a rule, active = well fitted curve in the direction sought with a large enough effect; inconclusive = small, poorly fitted or top-dose-only effect, or another doubt; inactive = no such curve, though single readings can be large; an effect the other way counts as inactive or inconclusive.

SMILES	HttQ103 aggreg	ALDH1A1 block	HTT ATP protect	HPGD block	CBFb RUNX1 block	PNC assembly inh
O=C(/C=C/c1cc(Br)ccc1O)c1ccco1	.[9.22 µM]	/	.[10 µM]	/	.	/
O=C(CSc1ncnc2sc3c(c12)CCCCC3)NCc1ccco1	.	8.9µM	.[0.074 µM]	10µM	.	?
Cc1cc(C)nc(N/N=C/c2cn[nH]c2-c2ccc(F)cc2)n1	.[9.22 µM]	/	.[10 µM]	/	.	/
O=C(CSc1nnc(-c2ccncc2)o1)c1ccc2c(c1)OCCO2	.	0.794µM	.	/	.	/
COc1ccc(-c2cc(C(F)(F)F)c(C#N)c(SCC(=O)Nc3ccc(C)cc3)n2)cc1	.	.	.	?	.	.
Cn1c(CN2CCCC(C(=O)c3ccc4c(c3)OCO4)C2)nc2ccccc21 (centres undefined)	.	28.2µM	.	/	.	/
Cc1[nH]c2ccccc2c1C(=O)COC(=O)c1ccc([N+](=O)[O-])s1	.	11µM	.	/	.	/
Cc1ccc(C(=O)N/N=C\c2ccc(-c3ccc([N+](=O)[O-])cc3)o2)cn1	.[9.22 µM]	.	.[10 µM]	/	.	/
O=c1cc(-c2ccco2)oc2c1ccc1ccccc12	?	?	.	.	.	?
O=C(CN1CC(c2ccccc2)CC1=O)OCc1ccccc1F (centres undefined)	.	8.91µM	.[0.074 µM]	.	.	-90.9
Cc1ccc(NC(=S)NNC(=O)Nc2ccccc2)cc1	/	2.24µM	/	/	.	/
COc1cc2c(cc1OC)CN(Cc1nc3ccsc3c(=O)[nH]1)CC2	4µM	?	.[10 µM]	?	.	-83
COc1ccc(C(=O)Nc2ccccc2N2CCOCC2)cc1[N+](=O)[O-]	.	?	.[10 µM]	.	.	.
CN(C)C(=O)c1ccc(-c2cc(NCc3cccnc3)ncn2)cc1	/	?	.	/	/	/
CC(=O)N1[C@H](C)C=C[C@]1(Cc1ccccc1)C(=O)NCc1cc(F)cc(C(F)(F)F)c1	.	.	.	.	.[2.36 µM]	?
O=C(/C=C\NCC(=O)c1ccccc1)c1ccc(F)cc1	.	20µM	.	.	.	.
COc1cc(CNc2ccc3c(c2)CCC3)cc(OC)c1O	.	20µM	.[10 µM]	.	.	.
c1ccc(COc2ccc(OCCOCCn3cncn3)cc2)cc1	.	.	.[10 µM]	.	.	?
CCCC(c1nnnn1Cc1ccco1)N1CCC(C(N)=O)CC1 (centres undefined)	.	3.5µM	.[10 µM]	.	.	.
CN1CCc2c(c3c(n2C)CCN(C)[C@H]3c2ccccc2F)[C@@H]1c1ccccc1F	.	.	.	.	.	.
NS(=O)(=O)c1ccc(CCNC(=O)COC(=O)/C=C/c2ccccc2Cl)cc1	.	?	.	/	.	/
CCOC(=O)c1nn(-c2cccc(C)c2)c2nc(-c3ccccc3)c(C#N)c(=O)n12	.	?	.	?	.	-116.6
CCS(=O)(=O)c1nnnn1-c1ccccc1S(C)(=O)=O	/	?	12.6µM	.	.	-116.6
CCOc1ccccc1C1CC(=O)NC2=C1C(=O)CC(C)(C)C2 (centres undefined)	35µM	.	.	.	.	.
CCOC(=O)c1c(CC(C)C)csc1/N=C/C1C(=O)CC(C)(C)CC1=O	.	6.3µM	.	/	.	/
SMILES	HttQ103 aggreg	ALDH1A1 block	HTT ATP protect	HPGD block	CBFb RUNX1 block	PNC assembly inh
CCOC(=O)N1CCN(Cc2nc3c(c(=O)n(C)c(=O)n3C)n2Cc2cc(C)ccc2C)CC1	.	0.89µM	.	.	.	?
CCCC(C(=O)O)N1C(=O)/C(=C2\C(=O)N(C)c3ccccc32)SC1=S (centres undefined)	.	.	.	25.1µM	.	.
Cc1ccc(S(=O)(=O)N2CCN(C(=O)CSc3nnnn3C)CC2)c(C)c1	.	25.1µM	.[10 µM]	/	.	/
COc1cc(C2C(C#N)=C(N)OC3=C2C(=O)CC(C)(C)C3)ccc1OCCN1CCOCC1 (centres undefined)	.[9.22 µM]	/	.[10 µM]	/	.	/
CCOC(=O)c1sc(=S)n(C)c1N	.	.	.	.	.	?
O=c1c2ccccc2nnn1CSc1ccccc1	.	.	.[10 µM]	.	.	?
N#CC1=C2SCN(Cc3ccco3)CN2C(=O)CC1c1ccc(Cl)cc1 (centres undefined)	.	16µM	.	11µM	.	.
Oc1cc2c(cc1O)[C@H]1c3ccc(O)c(O)c3OC[C@@]1(O)C2	/	.	.[1.9 µM]	13µM	.	/
COc1cccc(Cn2c(=O)c(-c3cn(C)c4ccccc34)nc3cnc(N4CCNCC4)nc32)c1	/	?	.	/	/	/
COCCSc1ncnc2c1oc1nc3c(cc12)COC(C)(C)C3	.[9.22 µM]	6.31µM	.[10 µM]	/	.	/
COc1ccc(/C=C2/C(=O)N(Cc3ccccc3)N=C2C)cc1	.	?	.[10 µM]	.	.	.
O=C(CCN1CCc2ccccc2C(c2ccccc2)C1)c1ccc2c(c1)OCCO2 (centres undefined)	?	0.14µM	.	.	.	.
CC(C(=O)N1CCCC1)N1CCN(c2ccccc2O)CC1 (centres undefined)	.	.	.	/	?	/
Nc1cc(C(=O)O)[nH]c(=O)n1	/	.[13.5 µM]	.[10 µM]	.	/	/
CCCC(=O)NC(=S)Nc1ccccc1OC	.	.	.	.	.	.
CC(=O)Nc1ccc2nc(NS(=O)(=O)c3ccc(C)cc3)sc2c1	.[9.22 µM]	.	.[10 µM]	/	.	/
CN(C)c1nnnn1-c1cccc(Oc2ncc(C(F)(F)F)cc2Cl)c1	.	?	.	/	.	/
c1ccc(-c2cc3c(N4CCOCC4)ncnc3s2)cc1	.	?	.	?	.	-97
Cc1ccc(N2CC(C(=O)NCc3ccc4c(c3)OCO4)CC2=O)cc1C (centres undefined)	.	14.1µM	.[10 µM]	.	.	.
CN(C)S(=O)(=O)c1ccc(-n2cccc2)cc1	.[9.22 µM]	.	.	/	.	/
COc1ccccc1CN1CCCC(C(=O)N2CCCCC2)C1 (centres undefined)	.[9.22 µM]	/	.[10 µM]	/	.	/
O=C(COC(=O)c1ccc([N+](=O)[O-])s1)NC(c1ccccc1)c1ccccc1	.	22µM	/	.	.	-116
COc1cc(NC(=O)CSc2nnnn2-c2ccccc2)cc(OC)c1OC	.	.	.[0.074 µM]	.	.	.
Cc1nn2c3c(cnc2c1-c1ccccc1)C(=O)CC(c1ccco1)C3 (centres undefined)	?	25.1µM	.	.	.	.
Cc1cccc(CN2CCN([C@@H](c3ccccc3)c3ccc(Cl)cc3)CC2)c1	.	.	.	.	.	/

Bioassay records (PubChem)
